Source: PubChem BioAssay
Values without a mark were called inactive. Active and inactive are the calls of the source. Rule as the data show it, unless noted: active = inhibition above about 33%; inactive = the rest.

Target: Steroidogenic factor 1 (Homo sapiens) (UniProt Q13285)
Experiment: inverse agonism at SF1 nuclear receptor – cell-based, luminescence, high throughput, counter-screen for LRH-1 inverse agonist project (AID 651614; in the data active = inhibition above about 44%;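 also: cells cotransfected with StAR promoter reporter and SF1 expression vector; 0% = vehicle on cells with receptor and 100% = vehicle on cells lacking receptor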)
Details: cell-based SF1 luciferase reporter, at 3.6 µM, stronger effect = higher value

Sequence of Steroidogenic factor 1 (Homo sapiens) (Q13285 whole entry, looked up): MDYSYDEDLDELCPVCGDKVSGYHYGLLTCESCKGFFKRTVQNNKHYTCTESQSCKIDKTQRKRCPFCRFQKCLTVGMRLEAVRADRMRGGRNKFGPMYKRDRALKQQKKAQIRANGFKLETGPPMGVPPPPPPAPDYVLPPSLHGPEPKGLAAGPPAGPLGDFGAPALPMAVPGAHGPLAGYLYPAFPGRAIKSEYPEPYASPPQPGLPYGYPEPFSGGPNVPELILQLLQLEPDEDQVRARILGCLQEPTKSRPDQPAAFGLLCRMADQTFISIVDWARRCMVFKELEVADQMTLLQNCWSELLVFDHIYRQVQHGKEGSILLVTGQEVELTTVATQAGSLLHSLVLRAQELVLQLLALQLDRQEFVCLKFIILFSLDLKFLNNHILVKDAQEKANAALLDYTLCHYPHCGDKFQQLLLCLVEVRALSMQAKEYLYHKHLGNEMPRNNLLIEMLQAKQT

Structure (SMILES)	inhibition
COc1ccc2c(c1)CCN(C(=O)CCl)C2C1C(=O)CCCC1=O (centres undefined)	54.4% (active)
CCOC(=O)C1CCCN(S(=O)(=O)c2ccc(S(=O)(=O)N(CC)CC)cc2)C1 (centres undefined)	54.5% (active)
COCC(C)n1c(-c2ccc3c(c2)NC(=O)CO3)csc1=Nc1ccc(OC(F)F)cc1 (centres undefined)	69.3% (active)
COc1ccc(NC(=O)CSc2n[nH]c(-c3ccccn3)n2)cc1	20.2%
COc1ccc(C(=O)C(C)Oc2cccc(NC(=O)c3cccc([N+](=O)[O-])c3)c2)cc1 (centres undefined)	44.1% (active)
COc1cccc(C(C)(O)c2nc(-c3cccc(C#N)c3)cs2)c1 (centres undefined)	49.4% (active)
O=[N+]([O-])c1ccc(/C=N/n2c(CO)nc3ccccc32)s1	59.9% (active)
O=C(Nc1cccc2ccccc12)c1ccc([N+](=O)[O-])o1	70.8% (active)
CCOc1ccc(NC(=O)CSc2nc3[nH]ncc3c(=O)[nH]2)cc1	43.5% (active)
NC(=S)N/N=C/c1ccc(C(F)(F)F)cc1	44.6% (active)
COc1ccccc1Nc1nc(NCCCCO)nc(N2CCCC2)n1	38.3%
Cc1ccc(NC(=O)c2ccc([N+](=O)[O-])o2)c(C)c1	54.6% (active)
O=C(Nc1nc(-c2cccs2)cs1)c1ccc([N+](=O)[O-])o1	62.9% (active)
S=C(Nc1cccnc1)Nc1cccc2cnccc12	26.2%
CCOC(=O)c1ccc(N=Cc2cnc(N)nc2N)cc1	7.7%
COc1ccc(NC(=O)CN2C(=O)NC(C)(c3ccc(C)cc3)C2=O)c([N+](=O)[O-])c1 (centres undefined)	55.1% (active)
CC(C)(C)c1ccc(C(=O)Nc2ccc(C(=O)NCc3cccnc3)cc2)cc1	93.2% (active)
Cc1ccc2c(c1)N(C)/C(=C/c1cccc[n+]1C)S2	64% (active)
Cc1cccc(C)c1NC(=O)C(c1ccc(C(F)(F)F)cc1)n1c(=O)c(-c2cc3ccccc3[nH]2)nc2ccccc21 (centres undefined)	24.7%
COc1ccc2c(/C=C/c3cc[n+](C)cc3)c[nH]c2c1	56.3% (active)
CCOc1ccc(NC(=O)COC(=O)C2COc3ccccc3O2)cc1 (centres undefined)	28.8%
Cc1cc(C(=O)NC2CCCc3c2cnn3-c2cccc(C)c2C)n(C)n1 (centres undefined)	58.4% (active)
COc1ccc(NC(=O)CN2C(=O)NC3(CCCC3)C2=O)cc1Cl	60.6% (active)
Oc1c(Cl)cc(CN2CCOCC2)c2cccnc12	6.83%

Test system: not listed separately
Experiment: compounds suppressing VP16-driven luciferase signal – cell-based, luminescence, high throughput, counter-screen for LRH-1 inverse agonist project (AID 651615)
Details: Gal4-VP16 luciferase reporter cells, at 3.6 µM, stronger effect = higher value

Structure (SMILES)	inhibition
CCc1c(O)nc(SCC(=O)Nc2ccc(OC)cc2)n(C2CCCCC2)c1=O	5.01%
CCCCCCCCn1c2c(c(=N)c3ccccc31)CCC2	92.1% (active)
O=C1C=C(N2CCCCCC2)C2(CCCCC2)O1	-9.31%
O=C(CSC1=NC2(CCCCCC2)N=C1c1ccccc1)Nc1ccc2c(c1)OCCO2	12.7%
O=C(c1ccc([N+](=O)[O-])o1)N1CCN(c2nc3c(Cl)cccc3s2)CC1	3.24%
CS(=O)(=O)N1CCN(c2ccc(NC(=O)CSc3nnc(-c4ccco4)o3)cc2)CC1	-2.76%
COc1cccc(-c2cc(NC=O)c3ncc(-c4ccc(C(C)=O)cc4)n3c2)c1	-11.4%
Cc1ccccc1C(=O)NC1CCN(CC(=O)Nc2ccc(Br)cc2)CC1	15.4%
O=C(c1ccc([N+](=O)[O-])s1)N1CCN(c2ncccn2)CC1	4.85%
O=C(CSc1ncnc2c1cnn2-c1ccccc1)Nc1ccc2c(c1)OCO2	-7.58%
COc1ccc2nc(N3CCN(C(=O)c4ccc([N+](=O)[O-])o4)CC3)sc2c1	-44.3%
Cc1nnsc1C(=O)NC1CCCc2c1cnn2-c1ccc(F)cc1F (centres undefined)	55.9% (active)
CN(C)S(=O)(=O)c1cccc(CSCc2cccc(S(=O)(=O)N(C)C)c2)c1	46.1% (active)
O=C(CSc1n[nH]c(-c2ccccc2)n1)Nc1ccc(F)cc1F	3.19%
Cc1c(Cl)cccc1NC(=O)CS(=O)(=O)c1ccccc1	-1.09%
O=C(CSc1nnnn1C1CCCC1)Nc1ccc2c(c1)OCCO2	-30.9%
COc1ccc2c(c1)CCN(C(=O)CCl)C2C1C(=O)CCCC1=O (centres undefined)	-6.95%
CCOC(=O)C1CCCN(S(=O)(=O)c2ccc(S(=O)(=O)N(CC)CC)cc2)C1 (centres undefined)	49.5% (active)
COCC(C)n1c(-c2ccc3c(c2)NC(=O)CO3)csc1=Nc1ccc(OC(F)F)cc1 (centres undefined)	34.4% (active)
COc1ccc(NC(=O)CSc2n[nH]c(-c3ccccn3)n2)cc1	2.72%

Structure (SMILES)	inhibition
COc1ccc(C(=O)C(C)Oc2cccc(NC(=O)c3cccc([N+](=O)[O-])c3)c2)cc1 (centres undefined)	-5.28%
COc1cccc(C(C)(O)c2nc(-c3cccc(C#N)c3)cs2)c1 (centres undefined)	22.6%
O=[N+]([O-])c1ccc(/C=N/n2c(CO)nc3ccccc32)s1	2.51%
O=C(Nc1cccc2ccccc12)c1ccc([N+](=O)[O-])o1	-3.59%
CCOc1ccc(NC(=O)CSc2nc3[nH]ncc3c(=O)[nH]2)cc1	-6.78%
NC(=S)N/N=C/c1ccc(C(F)(F)F)cc1	9.68%
COc1ccccc1Nc1nc(NCCCCO)nc(N2CCCC2)n1	5.34%
Cc1ccc(NC(=O)c2ccc([N+](=O)[O-])o2)c(C)c1	-6.21%
O=C(Nc1nc(-c2cccs2)cs1)c1ccc([N+](=O)[O-])o1	-34.9%
S=C(Nc1cccnc1)Nc1cccc2cnccc12	17%
CCOC(=O)c1ccc(N=Cc2cnc(N)nc2N)cc1	3.32%
COc1ccc(NC(=O)CN2C(=O)NC(C)(c3ccc(C)cc3)C2=O)c([N+](=O)[O-])c1 (centres undefined)	-9.49%
CC(C)(C)c1ccc(C(=O)Nc2ccc(C(=O)NCc3cccnc3)cc2)cc1	61% (active)
Cc1ccc2c(c1)N(C)/C(=C/c1cccc[n+]1C)S2	67% (active)
Cc1cccc(C)c1NC(=O)C(c1ccc(C(F)(F)F)cc1)n1c(=O)c(-c2cc3ccccc3[nH]2)nc2ccccc21 (centres undefined)	7.59%
COc1ccc2c(/C=C/c3cc[n+](C)cc3)c[nH]c2c1	50.9% (active)
CCOc1ccc(NC(=O)COC(=O)C2COc3ccccc3O2)cc1 (centres undefined)	3.94%
Cc1cc(C(=O)NC2CCCc3c2cnn3-c2cccc(C)c2C)n(C)n1 (centres undefined)	59.1% (active)
COc1ccc(NC(=O)CN2C(=O)NC3(CCCC3)C2=O)cc1Cl	-7.78%
Oc1c(Cl)cc(CN2CCOCC2)c2cccnc12	-5.55%
